# Laboratory results: the supplement of paper PMC8253809
# Values joined by “and” are separate entries in the source; they are usually repeats but may differ in a detail not shown here. Identical values can stand only once.
# System: DIPGX29 (H3.3 K27M diffuse intrinsic pontine glioma line)
# Assay: growth inhibition (% activity, log2 RLU normalised to DMSO / staurosporine); higher = more growth inhibition
# Conditions: 33 µM
# Method in brief: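 Approved drugs, at a single final concentration of about 33 μM, were applied in triplicate to pHGG cell lines and H9-derived neural stem cells for 7 days at 37 °C, 5% CO2. The growth-inhibition value is the replicate median of log2-transformed CellTiter-Glo luminescence normalised per plate to % activity between solvent and positive control wells.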
row,Compound,growth inhibition
1,CCN[C@H]1CN(CCCOC)S(=O)(=O)c2sc(S(N)(=O)=O)cc21,0.611%
2,C=C1CCC(O)CC1=CC=C1CCCC2(C)C1CCC2C(C)CCCC(C)(C)O (stereo unspecified),-0.0142%
3,O=c1c(-c2ccc(O)cc2)coc2cc(O)ccc12,-1.42%
4,CC(C)Cc1ccc(C(C)C(=O)O)cc1 (stereo unspecified),0.835% and -0.392%
5,Cn1c(CNc2ccc(C(=N)N)cc2)nc2cc(C(=O)N(CCC(=O)O)c3ccccn3)ccc21,0.681%
6,CC(C)C[C@H](NC(=O)[C@H](CCc1ccccc1)NC(=O)CN1CCOCC1)C(=O)N[C@@H](Cc1ccccc1)C(=O)N[C@@H](CC(C)C)C(=O)[C@@]1(C)CO1,49.4%
7,C[N+](C)(C)CCCCCC[N+](C)(C)C,-5.28%
8,COc1cc(/C=C/C(=O)N2CCN(CC(=O)N3CCCC3)CC2)cc(OC)c1OC,-0.327%
9,O=C(CCCN1CC=C(n2c(=O)[nH]c3ccccc32)CC1)c1ccc(F)cc1,-2.81%
10,Cc1nnc(C(C)C)n1C1C[C@H]2CC[C@@H](C1)N2CC[C@H](NC(=O)C1CCC(F)(F)CC1)c1ccccc1 (stereo in doubt),0.752%
11,CCCCC(=O)N(Cc1ccc(-c2ccccc2-c2nnn[nH]2)cc1)[C@H](C(=O)O)C(C)C,-2.21%
12,CCN(CC)C(=O)/C(C#N)=C/c1cc(O)c(O)c([N+](=O)[O-])c1,-0.0111%
13,CN1CCC(=C2c3ccccc3C=Cc3ccccc32)CC1,1.58%
14,CCCCC(=O)O[C@]1(C(=O)CO)[C@@H](C)C[C@H]2[C@@H]3CCC4=CC(=O)C=C[C@]4(C)[C@@]3(F)[C@@H](O)C[C@@]21C,2.95%
15,O=C1OC(CN2CCOCC2)CN1/N=C/c1ccc([N+](=O)[O-])o1 (stereo unspecified),-1.53%
16,NC[C@@H]1O[C@H](O[C@H]2[C@@H](O)[C@H](O[C@@H]3[C@@H](O)[C@H](N)C[C@H](N)[C@H]3O[C@H]3O[C@H](CN)[C@@H](O)[C@H](O)[C@H]3N)O[C@@H]2CO)[C@H](N)[C@@H](O)[C@@H]1O,0.966%
17,C[C@@H]1CN(c2c(F)c(F)c3c(=O)c(C(=O)O)cn(C4CC4)c3c2F)C[C@H](C)N1,-1.92%
18,NC[C@H]1O[C@H](O[C@H]2[C@H](O)[C@@H](O[C@H]3O[C@H](CO)[C@@H](O)[C@H](N)[C@H]3O)[C@H](N)C[C@@H]2N)[C@H](N)C[C@@H]1O,-1.1%

row,Compound,growth inhibition
1,Cn1c(=O)c2c(ncn2CC(O)CO)n(C)c1=O (stereo unspecified),1.16%
2,C[C@@H](Oc1cc(-c2cnn(C3CCNCC3)c2)cnc1N)c1c(Cl)ccc(F)c1Cl,26.5%
3,CCC(=O)NCC[C@@H]1CCc2ccc3c(c21)CCO3,-0.665%
4,CO[C@H]1C[C@@H]2CC[C@@H](C)[C@@](O)(O2)C(=O)C(=O)N2CCCC[C@H]2C(=O)O[C@H]([C@H](C)C[C@@H]2CC[C@@H](OC(=O)C(C)(CO)CO)[C@H](OC)C2)CC(=O)[C@H](C)/C=C(\C)[C@@H](O)[C@@H](OC)C(=O)[C@H](C)C[C@H](C)/C=C/C=C/C=C/1C,1.36%
5,CC1(C)S[C@@H]2[C@H](NC(=O)[C@H](NC(=O)N3CCNC3=O)c3ccccc3)C(=O)N2[C@H]1C(=O)O,-0.235%
6,NC[C@H](O)c1ccc(O)c(O)c1,1.26%
7,CC[C@H](C)C(=O)O[C@H]1CCC=C2C=C[C@H](C)[C@H](CC[C@@H]3C[C@@H](O)CC(=O)O3)[C@H]21,3.29%
8,CNC[C@H](O)c1cccc(O)c1,0.744%
9,CC[C@@]1(O)C(=O)OCc2c1cc1n(c2=O)Cc2cc3c(CN(C)C)c(O)ccc3nc2-1,12.9%
10,CC(=O)N[C@H]1[C@H]([C@H](O)[C@H](O)CO)OC(C(=O)O)=C[C@@H]1NC(=N)N,1.23%
11,OC[C@H]1O[C@H](O[C@]2(CCl)O[C@H](CCl)[C@@H](O)[C@@H]2O)[C@H](O)[C@@H](O)[C@H]1Cl,-2.41%
12,C[C@]12CC[C@H](O)CC1=CC[C@@H]1[C@@H]2CC[C@]2(C)C(c3cccnc3)=CC[C@@H]12,-2.51%
13,CO[C@H]1O[C@@H]2O[C@@]3(C)CC[C@H]4[C@H](C)CC[C@@H]([C@H]1C)[C@@]24OO3,0.229%
14,CN(C)CCOc1ccc(/C(=C(/CCCl)c2ccccc2)c2ccccc2)cc1,2.43%
15,CCCCOc1ccc(OCCCN2CCOCC2)cc1,5.55%
16,Cc1ccc(N(CC2=NCCN2)c2cccc(O)c2)cc1,-5.09%
17,COc1cc(C)c(/C=C/C(C)=C/C=C/C(C)=C/C(=O)O)c(C)c1C,5.2%
18,C[C@]12CCC(=O)C=C1CC[C@@H]1[C@@H]2[C@@H](O)C[C@@]2(C)[C@H]1CC[C@]2(O)C(=O)CO,1.76%
